What all share (experiment): DAPPL (digital affinity profiling via proximity ligation, sequencing); 10 mM Tris-HCl pH 7.5, 50 mM NaCl, 1 mM DTT, 4% glycerol, room temperature, 30 min; GST-TFs on glutathione beads, 16-mer random dsDNA library, 0.1% formaldehyde crosslink after washing; high values mean tight binding
In one assay the target is T1, FEV (Homo sapiens, UniProt Q99581 1-238).
T1 sequence: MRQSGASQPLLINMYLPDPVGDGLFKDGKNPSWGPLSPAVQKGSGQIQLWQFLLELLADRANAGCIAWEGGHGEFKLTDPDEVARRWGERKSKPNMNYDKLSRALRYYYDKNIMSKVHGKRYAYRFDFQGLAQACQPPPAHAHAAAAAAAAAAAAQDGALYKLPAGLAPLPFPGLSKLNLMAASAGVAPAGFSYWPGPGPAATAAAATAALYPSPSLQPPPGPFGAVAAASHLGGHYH
To be noted: protein: recombinant; tags: N-terminal GST; dsDNA, one strand shown. The method, boiled down: (§1)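 Sequencing on an Illumina NextSeq500 followed washing, crosslinking with 0.1% formaldehyde, proximity ligation (BsaI/T4 ligase, 1 h, 37 °C) and PCR amplification of pools that had been incubated for 30 min at room temperature with 200 nmole of a random double-stranded 16-mer DNA library in Tris/NaCl/DTT/glycerol buffer. Each pool held DNA-barcoded human transcription factors, expressed in yeast as GST fusions and captured on glutathione beads, plus a tag-only sample. Binding signal is a hexamer's read frequency for a factor divided by its frequency in the tag-only sample.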

Another assay concerns the target ETV5 (Homo sapiens, UniProt P41161 1-510). To be noted: protein: recombinant; tags: N-terminal GST; dsDNA, one strand shown. The method, boiled down: as §1
The next assay concerns the target HSF1 (Homo sapiens, UniProt Q00613 1-529). To be noted: protein: recombinant; tags: N-terminal GST; chain copies: 3; dsDNA, one strand shown. In outline: as §1
Another assay deals with T2, SPIC (Homo sapiens, UniProt Q8N5J4 1-248).
T2 sequence: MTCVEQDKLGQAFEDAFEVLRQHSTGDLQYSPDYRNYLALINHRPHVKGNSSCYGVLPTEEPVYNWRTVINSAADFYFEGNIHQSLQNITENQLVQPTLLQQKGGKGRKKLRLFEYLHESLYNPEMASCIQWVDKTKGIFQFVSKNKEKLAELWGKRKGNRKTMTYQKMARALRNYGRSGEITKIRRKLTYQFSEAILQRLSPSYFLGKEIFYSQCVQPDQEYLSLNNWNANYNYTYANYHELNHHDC
To be noted: protein: recombinant; tags: N-terminal GST; dsDNA, one strand shown. In outline: as §1

The next assay deals with ELF4 (Homo sapiens, UniProt Q99607 1-663). To be noted: protein: recombinant; tags: N-terminal GST; dsDNA, one strand shown. The method, boiled down: as §1
A further assay concerns the target T3, ELK4 (Homo sapiens, UniProt P28324-2 1-405).
T3 sequence: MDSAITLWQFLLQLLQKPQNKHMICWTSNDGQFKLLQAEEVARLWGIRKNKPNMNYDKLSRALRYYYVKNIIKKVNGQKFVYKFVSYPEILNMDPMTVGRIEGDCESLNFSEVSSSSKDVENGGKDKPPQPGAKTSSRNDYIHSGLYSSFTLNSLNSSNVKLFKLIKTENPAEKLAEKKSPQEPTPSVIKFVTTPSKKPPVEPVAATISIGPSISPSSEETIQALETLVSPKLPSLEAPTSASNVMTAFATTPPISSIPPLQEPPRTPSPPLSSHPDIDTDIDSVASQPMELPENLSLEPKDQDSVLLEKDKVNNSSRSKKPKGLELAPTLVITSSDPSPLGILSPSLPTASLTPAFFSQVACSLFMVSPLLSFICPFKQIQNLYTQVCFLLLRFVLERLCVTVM
To be noted: protein: recombinant; tags: N-terminal GST; dsDNA, one strand shown. In outline:
as §1

The target of the next assay is T4, ETV2 (Homo sapiens, UniProt O00321 1-342).
T4 sequence: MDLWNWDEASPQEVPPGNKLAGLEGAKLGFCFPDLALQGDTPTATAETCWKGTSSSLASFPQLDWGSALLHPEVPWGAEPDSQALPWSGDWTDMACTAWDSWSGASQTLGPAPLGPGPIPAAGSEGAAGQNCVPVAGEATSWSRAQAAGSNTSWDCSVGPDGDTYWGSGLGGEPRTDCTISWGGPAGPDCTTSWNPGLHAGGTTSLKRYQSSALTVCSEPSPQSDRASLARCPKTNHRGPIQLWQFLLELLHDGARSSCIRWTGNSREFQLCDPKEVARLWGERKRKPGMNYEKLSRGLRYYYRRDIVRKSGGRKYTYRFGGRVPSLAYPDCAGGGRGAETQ
To be noted: protein: recombinant; tags: N-terminal GST; dsDNA, one strand shown. In outline:
as §1

A further assay deals with T5, ELF3 (Homo sapiens, UniProt P78545 1-371).
T5 sequence: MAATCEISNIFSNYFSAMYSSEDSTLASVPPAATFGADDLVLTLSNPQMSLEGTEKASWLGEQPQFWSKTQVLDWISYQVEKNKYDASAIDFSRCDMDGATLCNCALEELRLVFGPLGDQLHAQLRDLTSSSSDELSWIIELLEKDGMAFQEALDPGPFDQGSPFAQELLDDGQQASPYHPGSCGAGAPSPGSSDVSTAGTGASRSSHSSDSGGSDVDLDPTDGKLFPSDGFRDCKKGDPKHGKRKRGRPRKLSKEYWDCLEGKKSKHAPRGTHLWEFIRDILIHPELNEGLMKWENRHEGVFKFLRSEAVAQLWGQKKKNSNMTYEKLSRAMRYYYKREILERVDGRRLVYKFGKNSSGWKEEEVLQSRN
To be noted: protein: recombinant; tags: N-terminal GST; dsDNA, one strand shown. In outline:
as §1

The next assay has as its target CRX (Homo sapiens, UniProt O43186 1-299). To be noted: protein: recombinant; tags: N-terminal GST; dsDNA, one strand shown. The method, boiled down:
as §1

In another assay the target is ETV1 (Homo sapiens, UniProt P50549 1-477). To be noted: protein: recombinant; tags: N-terminal GST; dsDNA, one strand shown. The method, boiled down: as §1
A further assay deals with T6, ERF (Homo sapiens, UniProt P50548 1-548).
T6 sequence: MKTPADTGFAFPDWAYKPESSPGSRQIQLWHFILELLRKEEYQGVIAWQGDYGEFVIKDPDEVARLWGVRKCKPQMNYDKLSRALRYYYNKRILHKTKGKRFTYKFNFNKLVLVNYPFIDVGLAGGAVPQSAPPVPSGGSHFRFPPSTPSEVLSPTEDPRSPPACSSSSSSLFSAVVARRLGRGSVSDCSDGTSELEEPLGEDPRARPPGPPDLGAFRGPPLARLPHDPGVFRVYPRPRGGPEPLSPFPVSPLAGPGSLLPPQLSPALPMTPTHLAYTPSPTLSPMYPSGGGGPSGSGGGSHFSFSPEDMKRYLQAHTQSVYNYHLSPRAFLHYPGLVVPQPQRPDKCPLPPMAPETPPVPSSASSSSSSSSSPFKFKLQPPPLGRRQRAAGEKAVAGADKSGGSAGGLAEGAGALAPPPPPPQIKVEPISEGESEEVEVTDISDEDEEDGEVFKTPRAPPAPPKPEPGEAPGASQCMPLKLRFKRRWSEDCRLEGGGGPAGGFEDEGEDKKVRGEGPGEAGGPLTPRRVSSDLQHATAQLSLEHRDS
To be noted: protein: recombinant; tags: N-terminal GST; dsDNA, one strand shown. The method, boiled down: as §1

Another assay deals with T7, ETV3L (Homo sapiens, UniProt Q6ZN32 1-361).
T7 sequence: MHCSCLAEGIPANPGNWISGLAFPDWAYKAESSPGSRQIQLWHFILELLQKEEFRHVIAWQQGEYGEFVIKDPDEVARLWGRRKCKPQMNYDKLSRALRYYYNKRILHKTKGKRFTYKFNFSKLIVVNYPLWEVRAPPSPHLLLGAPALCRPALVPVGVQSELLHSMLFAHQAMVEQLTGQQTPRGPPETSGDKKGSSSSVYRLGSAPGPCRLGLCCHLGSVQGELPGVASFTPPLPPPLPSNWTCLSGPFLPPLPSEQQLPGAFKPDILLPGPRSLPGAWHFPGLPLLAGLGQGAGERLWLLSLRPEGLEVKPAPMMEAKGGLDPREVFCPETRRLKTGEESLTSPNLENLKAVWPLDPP
To be noted: protein: recombinant; tags: N-terminal GST; dsDNA, one strand shown. In outline:
as §1

A further assay addresses T8, ETS2 (Homo sapiens, UniProt P15036 1-469).
T8 sequence: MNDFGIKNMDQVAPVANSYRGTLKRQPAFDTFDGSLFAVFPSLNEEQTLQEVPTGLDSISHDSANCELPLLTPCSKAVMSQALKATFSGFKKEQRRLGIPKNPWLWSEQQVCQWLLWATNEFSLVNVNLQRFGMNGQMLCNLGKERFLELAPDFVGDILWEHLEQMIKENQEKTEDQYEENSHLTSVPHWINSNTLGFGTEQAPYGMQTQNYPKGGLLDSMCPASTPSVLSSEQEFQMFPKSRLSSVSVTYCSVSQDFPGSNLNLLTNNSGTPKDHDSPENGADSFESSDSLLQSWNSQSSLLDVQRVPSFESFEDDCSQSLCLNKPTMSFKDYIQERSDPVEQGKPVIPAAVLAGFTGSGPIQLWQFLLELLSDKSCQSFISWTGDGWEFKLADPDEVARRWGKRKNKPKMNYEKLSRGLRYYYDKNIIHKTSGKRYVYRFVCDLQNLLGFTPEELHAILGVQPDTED
To be noted: protein: recombinant; tags: N-terminal GST; dsDNA, one strand shown. In outline:
as §1

The next assay addresses T9, SPDEF (Homo sapiens, UniProt O95238 1-335).
T9 sequence: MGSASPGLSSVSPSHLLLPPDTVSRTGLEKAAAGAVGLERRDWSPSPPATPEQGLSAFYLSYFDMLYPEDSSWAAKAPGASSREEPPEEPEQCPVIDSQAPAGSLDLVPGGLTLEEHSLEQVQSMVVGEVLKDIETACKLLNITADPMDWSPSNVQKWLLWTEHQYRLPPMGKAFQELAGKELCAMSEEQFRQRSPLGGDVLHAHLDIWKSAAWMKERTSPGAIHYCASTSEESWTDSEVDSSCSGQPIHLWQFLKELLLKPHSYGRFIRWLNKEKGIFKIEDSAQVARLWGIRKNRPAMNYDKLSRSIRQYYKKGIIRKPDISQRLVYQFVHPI
To be noted: protein: recombinant; tags: N-terminal GST; dsDNA, one strand shown. The method, boiled down: as §1

The target of the next assay is T10, ETV7 (Homo sapiens, UniProt Q9Y603 1-341).
T10 sequence: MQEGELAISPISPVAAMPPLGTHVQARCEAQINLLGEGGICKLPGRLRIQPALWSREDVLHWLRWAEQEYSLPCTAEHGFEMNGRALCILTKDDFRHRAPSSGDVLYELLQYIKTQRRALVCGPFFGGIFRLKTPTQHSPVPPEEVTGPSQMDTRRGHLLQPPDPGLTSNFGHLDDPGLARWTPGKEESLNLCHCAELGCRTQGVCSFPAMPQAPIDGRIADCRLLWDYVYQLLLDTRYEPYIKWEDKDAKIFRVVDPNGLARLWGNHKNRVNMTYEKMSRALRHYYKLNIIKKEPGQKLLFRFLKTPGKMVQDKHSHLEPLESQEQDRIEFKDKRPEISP
To be noted: protein: recombinant; tags: N-terminal GST; dsDNA, one strand shown. In outline: as §1

Another assay addresses T11, ELF5 (Homo sapiens, UniProt Q9UKW6-2 1-255).
T11 sequence: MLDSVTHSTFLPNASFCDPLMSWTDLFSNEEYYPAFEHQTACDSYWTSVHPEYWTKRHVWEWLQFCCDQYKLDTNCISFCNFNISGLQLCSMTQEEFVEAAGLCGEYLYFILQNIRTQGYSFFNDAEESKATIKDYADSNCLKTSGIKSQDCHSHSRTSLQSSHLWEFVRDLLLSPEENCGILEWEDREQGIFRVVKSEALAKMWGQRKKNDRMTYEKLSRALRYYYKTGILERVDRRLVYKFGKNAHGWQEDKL
To be noted: protein: recombinant; tags: N-terminal GST; dsDNA, one strand shown. In outline: as §1

In another assay the target is T12, ETV3 (Homo sapiens, UniProt P41162-2 1-143).
T12 sequence: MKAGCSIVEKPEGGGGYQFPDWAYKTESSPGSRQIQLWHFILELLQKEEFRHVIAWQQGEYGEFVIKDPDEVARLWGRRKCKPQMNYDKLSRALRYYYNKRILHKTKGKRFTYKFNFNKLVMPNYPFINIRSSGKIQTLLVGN
To be noted: protein: recombinant; tags: N-terminal GST; dsDNA, one strand shown. In outline: as §1

For another assay, the target named is ETV6 (Homo sapiens, UniProt P41212 1-452). To be noted: protein: recombinant; tags: N-terminal GST; dsDNA, one strand shown. In outline: as §1

We go through 1 sequence from PMC7862700, “An all-to-all approach to the identification of sequence-specific readers for epigenetic DNA modifications on cytosine”.

Chain of CRX (O43186 whole entry): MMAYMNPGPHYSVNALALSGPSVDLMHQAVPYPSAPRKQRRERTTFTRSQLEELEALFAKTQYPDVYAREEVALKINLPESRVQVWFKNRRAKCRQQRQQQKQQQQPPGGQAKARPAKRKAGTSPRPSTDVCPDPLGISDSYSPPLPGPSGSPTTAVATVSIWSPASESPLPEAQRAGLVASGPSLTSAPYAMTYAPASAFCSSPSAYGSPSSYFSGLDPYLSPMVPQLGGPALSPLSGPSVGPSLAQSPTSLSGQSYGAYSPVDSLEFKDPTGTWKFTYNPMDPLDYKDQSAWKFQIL
Chain of HSF1 (Q00613 whole entry): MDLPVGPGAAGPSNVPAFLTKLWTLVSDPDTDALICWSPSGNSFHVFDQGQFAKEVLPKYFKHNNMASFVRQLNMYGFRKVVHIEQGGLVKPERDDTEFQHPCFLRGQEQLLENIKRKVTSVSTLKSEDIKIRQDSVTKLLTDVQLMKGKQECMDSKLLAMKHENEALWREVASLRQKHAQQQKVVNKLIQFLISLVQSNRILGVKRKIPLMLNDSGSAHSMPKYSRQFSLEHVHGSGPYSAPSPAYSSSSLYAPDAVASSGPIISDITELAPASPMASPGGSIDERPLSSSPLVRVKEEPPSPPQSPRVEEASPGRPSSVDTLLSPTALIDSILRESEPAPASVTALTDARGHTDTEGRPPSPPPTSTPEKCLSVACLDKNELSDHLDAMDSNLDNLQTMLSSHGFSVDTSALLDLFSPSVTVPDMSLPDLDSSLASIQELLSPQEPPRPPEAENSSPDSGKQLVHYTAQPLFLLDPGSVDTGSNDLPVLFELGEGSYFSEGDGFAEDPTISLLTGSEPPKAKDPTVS
Chain of ETV1 (P50549 whole entry): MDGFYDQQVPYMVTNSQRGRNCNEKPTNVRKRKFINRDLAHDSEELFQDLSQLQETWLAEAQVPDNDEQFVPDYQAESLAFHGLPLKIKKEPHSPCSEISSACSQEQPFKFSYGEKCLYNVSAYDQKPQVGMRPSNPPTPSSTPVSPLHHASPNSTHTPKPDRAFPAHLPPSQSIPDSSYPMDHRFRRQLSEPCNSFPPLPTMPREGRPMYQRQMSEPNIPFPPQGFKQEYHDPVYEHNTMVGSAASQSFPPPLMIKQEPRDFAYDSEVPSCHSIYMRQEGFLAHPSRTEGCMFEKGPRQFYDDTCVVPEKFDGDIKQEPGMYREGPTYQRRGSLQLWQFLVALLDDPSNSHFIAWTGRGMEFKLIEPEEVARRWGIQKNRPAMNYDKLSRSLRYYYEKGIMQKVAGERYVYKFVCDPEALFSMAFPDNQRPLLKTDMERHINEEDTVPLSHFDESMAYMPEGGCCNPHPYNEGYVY
Chain of ELF4 (Q99607 whole entry): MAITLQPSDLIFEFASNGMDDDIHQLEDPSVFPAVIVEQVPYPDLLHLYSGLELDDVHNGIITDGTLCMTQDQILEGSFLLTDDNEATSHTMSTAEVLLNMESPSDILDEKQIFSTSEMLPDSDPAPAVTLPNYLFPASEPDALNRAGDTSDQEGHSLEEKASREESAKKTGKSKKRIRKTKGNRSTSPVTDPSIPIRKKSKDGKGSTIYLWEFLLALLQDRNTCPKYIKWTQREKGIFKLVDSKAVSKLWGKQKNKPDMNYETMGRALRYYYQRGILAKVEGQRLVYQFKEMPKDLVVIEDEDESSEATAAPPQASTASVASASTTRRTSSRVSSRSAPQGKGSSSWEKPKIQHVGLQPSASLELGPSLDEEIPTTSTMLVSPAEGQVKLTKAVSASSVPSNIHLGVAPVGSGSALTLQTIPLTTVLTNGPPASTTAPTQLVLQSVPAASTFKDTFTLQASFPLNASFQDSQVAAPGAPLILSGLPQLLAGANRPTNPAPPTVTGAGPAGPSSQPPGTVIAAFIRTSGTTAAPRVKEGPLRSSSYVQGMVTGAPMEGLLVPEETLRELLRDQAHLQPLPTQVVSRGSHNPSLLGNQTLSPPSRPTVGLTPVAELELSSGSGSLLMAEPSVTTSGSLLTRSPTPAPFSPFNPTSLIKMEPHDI
Chain of ETV6 (P41212 whole entry): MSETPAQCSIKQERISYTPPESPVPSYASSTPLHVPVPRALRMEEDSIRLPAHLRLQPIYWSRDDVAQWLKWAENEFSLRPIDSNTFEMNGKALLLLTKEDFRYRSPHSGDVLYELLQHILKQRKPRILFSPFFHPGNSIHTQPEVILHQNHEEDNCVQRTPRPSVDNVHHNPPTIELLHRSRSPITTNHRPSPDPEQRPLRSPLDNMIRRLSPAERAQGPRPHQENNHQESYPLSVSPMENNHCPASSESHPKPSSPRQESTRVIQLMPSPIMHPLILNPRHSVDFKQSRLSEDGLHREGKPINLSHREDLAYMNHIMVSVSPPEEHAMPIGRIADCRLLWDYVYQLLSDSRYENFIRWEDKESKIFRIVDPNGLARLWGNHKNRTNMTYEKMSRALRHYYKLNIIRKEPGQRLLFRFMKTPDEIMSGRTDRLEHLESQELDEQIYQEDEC
Chain of ETV5 (P41161 whole entry): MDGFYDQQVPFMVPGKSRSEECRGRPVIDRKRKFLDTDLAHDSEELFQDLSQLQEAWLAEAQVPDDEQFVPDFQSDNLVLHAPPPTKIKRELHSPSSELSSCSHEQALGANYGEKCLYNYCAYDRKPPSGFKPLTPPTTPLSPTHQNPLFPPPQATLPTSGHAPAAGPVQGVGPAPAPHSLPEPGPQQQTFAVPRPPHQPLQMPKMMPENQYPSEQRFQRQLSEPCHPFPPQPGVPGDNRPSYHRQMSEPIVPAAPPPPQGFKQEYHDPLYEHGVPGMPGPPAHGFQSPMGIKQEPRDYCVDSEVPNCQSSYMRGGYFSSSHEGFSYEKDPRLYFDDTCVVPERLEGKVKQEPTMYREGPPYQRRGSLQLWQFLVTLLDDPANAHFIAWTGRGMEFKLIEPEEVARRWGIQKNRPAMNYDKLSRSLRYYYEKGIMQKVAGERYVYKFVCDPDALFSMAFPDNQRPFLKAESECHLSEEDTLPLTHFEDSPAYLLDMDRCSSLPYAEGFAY

Turning to ACTTCC, the binding signal was 12.4 fold enrichment (6-mer frequency, TF over GST control) with FEV; 8.86 fold enrichment (6-mer frequency, TF over GST control) with ETV5; 1.55 fold enrichment (6-mer frequency, TF over GST control) with HSF1; 8.15 fold enrichment (6-mer frequency, TF over GST control) in the assay with SPIC; 7.63 fold enrichment (6-mer frequency, TF over GST control) with ELF4; 6.63 fold enrichment (6-mer frequency, TF over GST control) with ELK4. Moreover, the binding signal is 8.23 fold enrichment (6-mer frequency, TF over GST control) with ETV2; 7.67 fold enrichment (6-mer frequency, TF over GST control) with ELF3; 1.21 fold enrichment (6-mer frequency, TF over GST control) in the assay with CRX; 8.66 fold enrichment (6-mer frequency, TF over GST control) with ETV1; 7.03 fold enrichment (6-mer frequency, TF over GST control) in the assay with ERF; 7.94 fold enrichment (6-mer frequency, TF over GST control) with ETV3L. The binding signal with ETS2 was 8.81 fold enrichment (6-mer frequency, TF over GST control); with SPDEF, 8.64 fold enrichment (6-mer frequency, TF over GST control); with ETV7, 7.8 fold enrichment (6-mer frequency, TF over GST control); with ELF5 it was 12.5 fold enrichment (6-mer frequency, TF over GST control); with ETV3, 9.02 fold enrichment (6-mer frequency, TF over GST control); with ETV6, 10.9 fold enrichment (6-mer frequency, TF over GST control).
